Experimental findings from PubChem BioAssay (Tox21) are described below.

The nature of assay [1]: qHTS assay to test for compound auto fluorescence at 535 nm (green) in HEK293 cells (AID 720680). Background: In qHTS, concentration-response curves come from the screen itself.
A short description of assay [2]: qHTS assay to test for compound auto fluorescence at 460 nm (blue) in HEK293 cell free culture (AID 720681). The method in brief: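 Test compounds were pinned into cell-free culture medium (DMEM with 10% FBS) and fluorescence was read directly at Ex/Em 405/460 nm. Signals were expressed as fluorescence equivalents of triamterene, with DMSO vehicle as control.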
Assay [3] can be described thus: qHTS assay to test for compound auto fluorescence at 590 nm (red) in HEK293 cell free culture (AID 720683). The gist of the method: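 Tox21 10K library compounds were pinned into cell-free DMEM with 10% FBS and fluorescence was read at excitation 540 nm. Activity is expressed as Rose Bengal sodium equivalency.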
Assay [4] can be described thus: qHTS assay to test for compound auto fluorescence at 460 nm (blue) in HepG2 cell free culture (AID 720685). The method in brief:
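Cell-free plates of MEM plus 10% FBS received 23 nL compound or DMSO vehicle; blue-channel (405/460 nm) intensity scored against triamterene as reference fluorophore.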

Assay [5] can be described thus: qHTS assay to test for compound auto fluorescence at 535 nm (green) in HepG2 cell free culture (AID 720686).
Assay [6] in a line: qHTS assay to test for compound auto fluorescence at 460 nm (blue) in HepG2 cells (AID 720687). The gist of the method: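 Cells (2,000/well in MEM with 10% FBS) attached overnight at 37 C, then were exposed to compound or DMSO for 1 hr at 37 C, 5% CO2. Fluorescence read at Ex/Em 405/460 nm, expressed as triamterene-equivalent signal.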
The target in assay [7] is Glucocorticoid receptor (Homo sapiens) (UniProt P04150). Briefly: qHTS assay to identify small molecule agonists of the glucocorticoid receptor (GR) signaling pathway (AID 720691; active means well fitted activation curve with a large enough effect in the signal ratio in the repeat runs, not every such curve was filed as active; the % refers to the signal ratio). The gist of the method: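 A HeLa cervical cancer line expressing GR and a glucocorticoid response element-driven beta-lactamase gene is treated with compounds for 18 h; LiveBLAzer B/G FRET substrate is then applied and fluorescence read.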

The target is the same in assay [8]. Briefly: qHTS assay to identify small molecule antagonists of the glucocorticoid receptor (GR) signaling pathway (AID 720692; active means well fitted inhibition curve with a large enough effect in the signal ratio in the repeat runs, not every such curve was filed as active; the % refers to the signal ratio). The gist of the method:
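GRE-bla HeLa line, dex-stimulated (5 nM final). Compound exposure 18 h, 37 C. Beta-lactamase FRET read after 2 h RT substrate.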

Assay [9] in a line: qHTS assay to identify small molecule antagonists of the glucocorticoid receptor (GR) signaling pathway - cell viability counter screen (AID 720693). Further: nearly all actives have a fitted effect of over 55% in size.
Assay [10] in a line: qHTS assay for identifying genotoxic compounds that show differential cytotoxicity against isogenic chicken DT40 cell lines with known DNA damage response pathways - Rev3 mutant cell line (AID 743014). Further: nearly all actives have a fitted effect of over 55% in size. Further: potency means the concentration at half of the fitted maximal effect.
A short description of assay [11]: qHTS assay for identifying genotoxic compounds that show differential cytotoxicity against isogenic chicken DT40 cell lines with known DNA damage response pathways - Rad54/Ku70 mutant cell line (AID 743015). Further: nearly all actives have a fitted effect of over 60% in size. Further: potency means the concentration at half of the fitted maximal effect.
Assay [12] in a line: qHTS assay to identify small molecule antagonists of the androgen receptor (AR) signaling pathway - cell viability counter screen (AID 743033; further: nearly all actives have a fitted effect of over 45% in size).
Assay [13] can be described thus: qHTS assay to identify small molecule antagonists of the androgen receptor (AR) signaling pathway using the MDA cell line - cell viability counter screen (AID 743041; further: nearly all actives have a fitted effect of over 45% in size). The method in brief:
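In this qHTS counter assay, fluorescence intensity after CellTiter-Fluor addition indicated viability of MDA-kb2 AR-luc cells given compounds and R1881 for 16 h at 37C.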

The nature of assay [14]: qHTS assay to test for compound auto fluorescence at 590 nm (red) in HepG2 cell free culture (AID 720684). The method in brief: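 Ex 540 / Em 590 nm read of compound in cell-free MEM (10% FBS). Rose Bengal sodium reference.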
A short description of assay [15]: qHTS assay for identifying genotoxic compounds that show differential cytotoxicity against isogenic chicken DT40 cell lines with known DNA damage response pathways - wild type cell line (AID 743012). Further: nearly all actives have a fitted effect of over 60% in size. Further: potency means the concentration at half of the fitted maximal effect. The method in brief:
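300 wt DT40 cells/well; cpd (DMSO) pintool-transferred after ~0.5 h at 37 C/5% CO2; 40 h incubation; CellTiter-Glo added, 30 min RT; luminescence read.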

Values without a mark were called inactive. Inconclusive results are not listed. Active and inactive are the calls of the source. Unless noted, the call rests on the fitted dose curve; in most records, active means well fitted curve in the direction sought with a large enough effect in the repeat runs; inconclusive means weak or mixed curves; inactive means no such curve, though single readings can be large; an effect the other way counts as inactive or inconclusive.

Sequence of Glucocorticoid receptor (Homo sapiens) (P04150 whole entry, looked up): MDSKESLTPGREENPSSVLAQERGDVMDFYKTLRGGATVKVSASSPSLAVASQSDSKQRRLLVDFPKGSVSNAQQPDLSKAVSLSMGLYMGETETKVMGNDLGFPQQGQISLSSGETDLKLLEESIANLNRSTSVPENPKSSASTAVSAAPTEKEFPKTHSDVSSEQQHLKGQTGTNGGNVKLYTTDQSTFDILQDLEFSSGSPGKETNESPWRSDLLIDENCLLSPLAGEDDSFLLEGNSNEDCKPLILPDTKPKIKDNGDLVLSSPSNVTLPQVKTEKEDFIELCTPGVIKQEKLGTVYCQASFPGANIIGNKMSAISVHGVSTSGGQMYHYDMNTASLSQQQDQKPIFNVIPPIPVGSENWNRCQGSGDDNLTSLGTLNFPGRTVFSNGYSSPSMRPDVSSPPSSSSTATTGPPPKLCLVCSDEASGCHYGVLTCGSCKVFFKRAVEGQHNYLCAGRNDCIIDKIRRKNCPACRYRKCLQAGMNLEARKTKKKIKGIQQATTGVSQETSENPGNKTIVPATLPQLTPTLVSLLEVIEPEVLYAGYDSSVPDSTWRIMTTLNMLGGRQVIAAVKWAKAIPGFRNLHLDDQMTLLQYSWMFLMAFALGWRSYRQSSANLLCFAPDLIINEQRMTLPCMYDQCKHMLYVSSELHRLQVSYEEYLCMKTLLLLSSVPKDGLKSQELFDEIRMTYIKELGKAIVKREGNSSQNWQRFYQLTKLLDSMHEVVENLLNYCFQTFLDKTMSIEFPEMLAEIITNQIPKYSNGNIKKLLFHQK

With `CC1(C)[C@@H]2CC[C@@]1(C)[C@H](O)C2`, the result in assay [1], in assay [2], in [3], in assay [4], in assay [5] and in [6] was inactive. The outcome in assay [9] and in assay [12] was inactive. The Potency entry in assay [7], in assay [8], in assay [10], in assay [11] and in [13] was “inactive” in each case.

Consider `CC(CO)(CO)[N+](=O)[O-]`, for which the molecule was classed as inactive in [1], in assay [2], in assay [3], in [14], in assay [4] and in assay [5]. Also, the outcome in assay [6] and in assay [12] was inactive. Further, the Potency entry in assay [7], in assay [10], in [11] and in [13] was “inactive” in each case.

Take `N[C@@H](CCC(=O)O)C(=O)O`: the molecule was called inactive in [1], in [2], in [3], in assay [14], in [4] and in assay [5]. The molecule was classed as inactive in assay [6], in assay [9] and in assay [12]. Besides, the Potency result in [7], in [8], in [15], in assay [10], in [11] and in assay [13] was “inactive” throughout.

Consider `CCCCCC(=O)OCCc1ccccc1`, for which the outcome in assay [1], in assay [2], in assay [3], in [14], in assay [4] and in [5] was inactive. The result in assay [6] and in assay [12] was inactive. In addition, the Potency entry in [7], in assay [8], in [15], in [10], in assay [11] and in assay [13] was “inactive” in each case.

Regarding `CC[C@H]1OC(=O)[C@H](C)[C@@H](O[C@H]2C[C@@](C)(OC)[C@@H](O)[C@H](C)O2)[C@H](C)[C@@H](O[C@@H]2O[C@H](C)C[C@H](N(C)C)[C@H]2O)[C@](C)(OC)C[C@@H](C)C(=O)[C@H](C)[C@@H](O)[C@]1(C)O`, the outcome in assay [1], in assay [2], in [3], in assay [14], in assay [4] and in assay [5] was inactive. The call in [6], in assay [9] and in assay [12] was inactive. Moreover, the Potency entry in [7], in assay [8], in assay [10], in assay [11] and in assay [13] was “inactive” in each case.

On to `COc1ccccc1OCC1CNC(=O)O1` (stereo not drawn), for which the result in [1], in [2], in [3], in assay [14], in assay [4] and in assay [5] was inactive. Further, the molecule was called inactive in [6], in assay [9] and in assay [12]. The Potency entry in assay [15], in assay [10] and in [11] was “inactive” throughout.

On to `CC[N+](CC)(CC(=O)Nc1c(C)cccc1C)Cc1ccccc1` (tested in a mixture with another compound), for which the result in assay [1], in assay [2], in assay [3], in [14], in assay [4] and in [5] was inactive. Further, the call in assay [6], in [9] and in assay [12] was inactive. The Potency in assay [10] was 16 µM (active). For the same molecule, the Potency result in assay [11] and in assay [13] was “inactive” throughout.

Consider `C[N+](C)(C)CCCCCCCCCC[N+](C)(C)C`, for which the call in [1], in [2], in assay [3], in [14], in assay [4] and in assay [5] was inactive. Moreover, the molecule was called inactive in assay [6] and in assay [12]. In addition, the Potency result in assay [7], in assay [15], in [10], in [11] and in assay [13] was “inactive” in each case.

On to `CC(=O)OCC(=O)[C@@]1(O)[C@H](C)C[C@H]2[C@@H]3CCC4=CC(=O)C=C[C@]4(C)[C@@]3(F)[C@@H](O)C[C@@]21C`, for which the molecule was called inactive in assay [1], in assay [2], in assay [3], in assay [14], in [4] and in assay [5]. For the same molecule, the outcome in assay [6], in assay [9] and in assay [12] was inactive. Also, the Potency entry in assay [15], in assay [11] and in [13] was “inactive” each time.

Take `CCN1C=CN(C)C1C` (stereo not drawn): the outcome in assay [1], in assay [2], in assay [3], in [4], in [5] and in assay [6] was inactive. Also, the molecule was classed as inactive in assay [9] and in [12]. Besides, the Potency entry in assay [7], in assay [8], in [15], in assay [10], in [11] and in assay [13] was “inactive” each time.

For `N[C@H](C(=O)O)[C@@H](O)c1ccc(O)c(O)c1`, the molecule was called inactive in assay [1], in assay [2], in [3], in assay [14], in [4] and in assay [5]. Further, the outcome in assay [6], in [9] and in [12] was inactive. Besides, the Potency entry in [7], in assay [8] and in assay [13] was “inactive” each time. Moreover, the Potency in assay [15] is 13.3 µM (active); in assay [10] it was 16.8 µM (active); in assay [11], 21.1 µM (active).

For `OCCCCCO`, the result in [1], in assay [2], in assay [3], in assay [14], in assay [4] and in assay [5] was inactive. Also, the call in assay [6], in assay [9] and in assay [12] was inactive. For the same molecule, the Potency entry in assay [15], in assay [11] and in assay [13] was “inactive” each time.
